# The full ranking holds about 39,000 sequences; the median of “fluorescence intensity (a.u.)” is about 4,300, and the highest 2% start at about 39,000. Shown is part of a subset that was picked to be rich in the highest values.
# Target: T1, OsSMF1 (Oryza sativa, UniProt Q6ZLB0 1-436)
# T1 sequence: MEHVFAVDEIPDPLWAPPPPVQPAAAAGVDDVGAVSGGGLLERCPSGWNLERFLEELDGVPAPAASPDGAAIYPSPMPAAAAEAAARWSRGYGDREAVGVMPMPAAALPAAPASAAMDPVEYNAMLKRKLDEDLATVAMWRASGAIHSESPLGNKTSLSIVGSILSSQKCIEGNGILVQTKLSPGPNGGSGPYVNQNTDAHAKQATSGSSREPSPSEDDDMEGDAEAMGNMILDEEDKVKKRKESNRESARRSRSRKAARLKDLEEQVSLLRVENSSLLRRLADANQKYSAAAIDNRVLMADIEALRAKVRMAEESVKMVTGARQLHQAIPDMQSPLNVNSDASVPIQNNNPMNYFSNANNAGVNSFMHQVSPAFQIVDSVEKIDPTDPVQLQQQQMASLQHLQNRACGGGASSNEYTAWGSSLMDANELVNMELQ
# Assay: protein-binding microarray (RPBM); PBS, 2% BSA, 51.3 ng/ul salmon testes DNA, 50 uM zinc acetate, 200 nM TF, 25 C, 1 h; high values mean tight binding
# Details: protein: recombinant; tags: N-terminal polyhistidine and DsRed monomer fusion (pET32a); chain copies: 2; label: CyDye5-dUTP incorporated in the synthesized complementary strand; 3' TTTTT single-stranded linker to array surface; dsDNA, one strand shown
# Outline: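 Transcription factors, each fused N-terminally to a polyhistidine tag and DsRed, were expressed in E. coli BL21-CodonPlus and purified on Ni–NTA. A custom Agilent array was made double-stranded by primer extension with Cy5-dUTP and blocked with 2% BSA. It was incubated with 200 nM protein in PBS, 2% BSA, salmon testes DNA and 50 µM zinc acetate at 25 °C for 1 h, then washed. The binding signal is per-feature fluorescence intensity (arbitrary units) read on an Axon 4000B scanner.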
row,Sequence,binding signal
1,CCTAATTAATCCATAATTATCAAAAGTTTACTGTAGCATCCGGAGTCACCTAGTGCAG,27800 fluorescence intensity (a.u.)
2,TACATTATATTCAATTCTAACTTTCGGAAATATTATATAGCGGAGTCACCTAGTGCAG,26900 fluorescence intensity (a.u.)
3,AGATCACACACAACACGCACATCACGAACCGGACCAAACCCGGAGTCACCTAGTGCAG,3660 fluorescence intensity (a.u.)
4,CACAACTACGTAGACGGGCGTTTGCGGCCGAAAATTTGACCGGAGTCACCTAGTGCAG,3730 fluorescence intensity (a.u.)
5,CAATAGACTTCAAGGAAGCATACCAATACCAGTAACCACACGGAGTCACCTAGTGCAG,40800 fluorescence intensity (a.u.)
6,AAGCGATGGAAGCAGCAGACGTGTCGCACGGGAATTTGAGCGGAGTCACCTAGTGCAG,5240 fluorescence intensity (a.u.)
7,AAATCCGCCCTCGCCTCGCCCCGATCGATCCCCTCGATTCCGGAGTCACCTAGTGCAG,3810 fluorescence intensity (a.u.)
8,TATGAAATATCCCATCCTATCATAGATTATTATATTACGACGGAGTCACCTAGTGCAG,26400 fluorescence intensity (a.u.)
9,AAATCAGGAGCCTCTGCCATTGGTTTGTGAAGCTACATCGCGGAGTCACCTAGTGCAG,65500 fluorescence intensity (a.u.)
10,ACCGCCGGTCCACTCACCCCTAACCCTAGCCGCTGCCGCCCGGAGTCACCTAGTGCAG,4020 fluorescence intensity (a.u.)
11,GATATGATTATTTATTTCTTTAAATGAAAATCATGTGTAACGGAGTCACCTAGTGCAG,32500 fluorescence intensity (a.u.)
12,TGTAGTGTTACAGTATGCCACGTCATCATGCTACGCTATTCGGAGTCACCTAGTGCAG,43900 fluorescence intensity (a.u.)
13,GGCCAGCCGTGTAGGCGGAGGCACCACTCGGCGGCGACGGCGGAGTCACCTAGTGCAG,49900 fluorescence intensity (a.u.)
14,GTGCGGATGGGGAGGTGTGGTGGAAGGGTGGACAGTGGAGCGGAGTCACCTAGTGCAG,3410 fluorescence intensity (a.u.)
15,GTAAGGCGTCCATGTGATGTCATTGTTGATGGGCAAGTGCCGGAGTCACCTAGTGCAG,6430 fluorescence intensity (a.u.)
16,CGGCTTACGGCCGCCTGTCGGGGAAGATGACTCCCTCTTCCGGAGTCACCTAGTGCAG,5050 fluorescence intensity (a.u.)
17,CCTGCATGCGTGGCTGCGCTCACTGTCGTTATTTGCTTTACGGAGTCACCTAGTGCAG,5080 fluorescence intensity (a.u.)
18,ATTGAAAATTCTCTACTCTTTACACGTGTCCATCATCCCACGGAGTCACCTAGTGCAG,19100 fluorescence intensity (a.u.)
19,CCCCATCCTAGATGGAACAACCACGTCATCTCATGGGTGACGGAGTCACCTAGTGCAG,14800 fluorescence intensity (a.u.)
20,TCCAGATCAAATCCGACGGCCCAGGATACGCCACGTCACCCGGAGTCACCTAGTGCAG,46700 fluorescence intensity (a.u.)
21,TACACTGGTGGATGTGAATCATTGGAATGCATGCCTCCTGCGGAGTCACCTAGTGCAG,3810 fluorescence intensity (a.u.)
22,CCTTAGGCTACGTTGGCTTTTGCATTTTGGCGTGGATTTTCGGAGTCACCTAGTGCAG,14400 fluorescence intensity (a.u.)

row,Sequence,binding signal
1,GCTAGCTAAGAGCGAGCTTCATTAACATACGAGACAGAGACGGAGTCACCTAGTGCAG,4530 fluorescence intensity (a.u.)
2,CACTTGGTAATTACTTCTACTATGTCATCCTTATCATAATCGGAGTCACCTAGTGCAG,3200 fluorescence intensity (a.u.)
3,AAAACGACCGGTTTTGACGTAAATCCACAAGGCGTTATGACGGAGTCACCTAGTGCAG,58400 fluorescence intensity (a.u.)
4,TTCTACAACTTGGACCATAAAACGTGTAGTTTTGTGAAATCGGAGTCACCTAGTGCAG,3570 fluorescence intensity (a.u.)
5,GCGGAGGAGGCAAGGAGATCAGGCGGCAGAGGAAAGGGGCCGGAGTCACCTAGTGCAG,3280 fluorescence intensity (a.u.)
6,AATGCTGCAATTTCTCGTTGACTAGACTTCACATGCAGCTCGGAGTCACCTAGTGCAG,5400 fluorescence intensity (a.u.)
7,ATAACCTAATATAAAGTTCGCTCATATGAAAATTTAAACTCGGAGTCACCTAGTGCAG,51600 fluorescence intensity (a.u.)
8,TTTATTATTAGTTTACGTTTAATACTTCTAATTAGTATAACGGAGTCACCTAGTGCAG,3240 fluorescence intensity (a.u.)
9,ACAAGGCAACTACTCCTAGCTAGTAAGCATCAATGCATGGCGGAGTCACCTAGTGCAG,4520 fluorescence intensity (a.u.)
10,AGATAATCCATAATAATAATTAGCTTAATAATCTAAATCACGGAGTCACCTAGTGCAG,27300 fluorescence intensity (a.u.)
11,AAAGCAACAGCAGCCCAGCACACCACAGCACAGCGCCGCTCGGAGTCACCTAGTGCAG,3180 fluorescence intensity (a.u.)
12,TCTCCCAGGCCACCATCGGCGTCCACATCCCGCCGTCCGCCGGAGTCACCTAGTGCAG,3510 fluorescence intensity (a.u.)
13,AGTTGATAAATTTCAGAAAATTTTGATGACAAAGCAAAGCCGGAGTCACCTAGTGCAG,5580 fluorescence intensity (a.u.)
14,AGCCCACGTCCAGCTCACACACGCACCCACAACCGACCCACGGAGTCACCTAGTGCAG,6070 fluorescence intensity (a.u.)
15,GGCAACAACGGCCTCCACCGCCATCACTCCGGCACCCTCACGGAGTCACCTAGTGCAG,52200 fluorescence intensity (a.u.)
16,AGCGACGAGTAAACAAAGCGCGGCGTAGCATGTGATGTGGCGGAGTCACCTAGTGCAG,4440 fluorescence intensity (a.u.)
17,GGCACTATAGATGTTTGGTTTCGCTGACGTGGCATTCTAGCGGAGTCACCTAGTGCAG,49000 fluorescence intensity (a.u.)
18,GGTCCCTCAGCGGTTTTGGCTGACGTGGCGCATACGTGGCCGGAGTCACCTAGTGCAG,51700 fluorescence intensity (a.u.)
19,TCTTATACTAAGATAATAAGATTATATCCTTGTCATCCAACGGAGTCACCTAGTGCAG,4430 fluorescence intensity (a.u.)
20,GATACGCGGCGGCTGAGTCAGCGTGGGACCCACGTGGGCCCGGAGTCACCTAGTGCAG,13000 fluorescence intensity (a.u.)
21,TACAACTACGGCCCTCCGCAGCCACAGGCGCCGCCGCCGCCGGAGTCACCTAGTGCAG,3340 fluorescence intensity (a.u.)
